Active and inactive are the calls of the source. The calls were made as follows: active = hit-call score of the fitted dose curve at least 0.9, where 1 is the maximum; inactive = score below 0.9.

Cellular tumor antigen p53 (Homo sapiens), sequence (P04637 whole entry, looked up): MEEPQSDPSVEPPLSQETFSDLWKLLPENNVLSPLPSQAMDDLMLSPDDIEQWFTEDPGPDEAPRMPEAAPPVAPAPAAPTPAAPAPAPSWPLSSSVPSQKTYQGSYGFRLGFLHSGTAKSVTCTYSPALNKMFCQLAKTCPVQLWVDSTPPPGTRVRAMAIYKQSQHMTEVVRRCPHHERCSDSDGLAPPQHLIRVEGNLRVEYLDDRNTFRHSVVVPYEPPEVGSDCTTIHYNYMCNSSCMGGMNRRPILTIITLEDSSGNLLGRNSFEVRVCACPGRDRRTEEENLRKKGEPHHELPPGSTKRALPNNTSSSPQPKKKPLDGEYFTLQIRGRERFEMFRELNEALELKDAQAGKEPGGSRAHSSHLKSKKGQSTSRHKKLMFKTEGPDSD

This experiment deals with Cellular tumor antigen p53 (Homo sapiens) (UniProt P04637). Nature of the experiment: ATG_p53_CIS: Attagene CIS-FACTORIAL HepG2 Assay for human p53 Transcription Factor (AID 2282994). The note with it: HepG2 p53 cis-element reporter, Attagene mRNA; actives raise or lower the signal. How it is done:
ATG_CIS is a cell-based, multiplexed-readout assay that uses HepG2, a human liver cell line, with measurements taken at 24 hours after chemical dosing in a 24-well plate.ATG_p53_CIS is one of 52 assay component(s) measured or calculated from the ATG_CIS assay. It is designed to make measurements of mRNA induction, a form of inducible reporter, as detected with fluorescence intensity signals by Reverse transcription polymerase chain reaction (RT-PCR) and Capillary electrophoresis technology.Data from the assay component ATG_p53_CIS was analyzed into 1 assay endpoint. This assay endpoint, ATG_p53_CIS, was analyzed with bidirectional fitting relative to DMSO as the negative control and baseline of activity. Using a type of inducible reporter, measures of mRNA for gain or loss-of-signal activity can be used to understand the reporter gene at the transcription factor-level as they relate to the gene TP53. Furthermore, this assay endpoint can be referred to as a primary readout, because this assay has produced multiple assay endpoints where this one serves a reporter gene function. To generalize the intended target to other relatable targets, this assay endpoint is annotated to the dna binding intended target family, where the subfamily is tumor suppressor.
Human liver HepG2 cells are transiently transfected with multiple reporter transcription units (MRTUs) in 6-well plates using FuGene 6 reagent (Roche; 3 ml FuGene/1 mg DNA). The MRTU constructs are regulated by a cis-regulating element (promoter). […] A major difference between the CIS and TRANS system is that in CIS activities of endogenous TFs are measured, whereas the TRANS assay evaluates changes in activities of exogenous, chimeric NR-Gal4 proteins. […] At the end of 24 hour incubation, total RNA was isolated using TriZol reagent (Invitrogen). The isolated RNA is then reverse-transcribed using oligo(dT) primer and Mo-MLV reverse transcriptase (Invitrogen) with DNAse I (Ambion) treatment for 30 min. The one-tenth of the produced cDNA was amplified by PCR using Taq DNA polymerase (Invitrogen) and two reporter sequence-specific primers. The PCR products were fluorescently labeled by primer extension with 6-arboxyfluorescein (6-FAM) 5'-labeled reporter sequence-specific primer (2 min at 95 C, 20 s at 68 C and 10 min at 72 C) and these products were digested with 5U of HpaI (New England Biolabs) for 2h at 37 C. The fragments were purified using Qiaquick PCR columns (Qiagen), analyzed on an ABI 3130xL genetic analyzer (Applied Biosystems) with peak positions identified by using a set of X-rhodamine (ROX)-labeled MapMarker1000 molecular weight standards (BioVentures). The raw capillary electrophoresis data was processed using Attagraph software (Attagene).
Regarding `CCCCCCCCCCCCN(CCCCCCCCCCCC)CCCCCCCCCCCC`, the call was inactive.

For `O=C(Oc1ccccc1)c1ccc(O)cc1`, the outcome was inactive.

With `Cc1ccc(C=O)s1`, the result was inactive.

As for `CNC(=O)Oc1ccc2c(c1)[C@]1(C)CCN(C)[C@@H]1N2C`, the compound was called inactive.

Consider `CCCc1ccccc1O`, for which the compound was classed as inactive.

Turning to `NC(=O)Nc1ccc(Cl)cc1`, the outcome was inactive.

For the compound `CCCCO`, the outcome was inactive.

Consider `CC(=O)[C@H]1CC[C@H]2[C@@H]3CC=C4C[C@@H](O)CC[C@]4(C)[C@H]3CC[C@]12C`, for which the result was inactive.

Regarding `CC1(C)C(=O)N(Br)C(=O)N1Cl`, the outcome was inactive.

As for `CC(C)Oc1ccccc1O`, the result was inactive.

As for `CC(C)=CCC/C(C)=C/COC=O`, the outcome was inactive.

`C=CC(C)(C)O`: the result was inactive.

Regarding `C=CC(=O)OCC(O)COc1ccccc1` (stereo not given), the result was inactive.

`CC(=O)OCCOC(C)=O`: the result was inactive.

Broadly, the AC50 is the concentration giving half of the maximal activity seen. `O=C(Nc1ccccc1)c1cc([N+](=O)[O-])ccc1Cl`: the AC50 was 68.6 µM (active).

For `COc1cc(C=O)ccc1OC(=O)C(C)C`, the outcome was inactive.

Regarding `CCCCCCCCCCCCCCCCCC(=O)OCC(CC)CCCC` (stereo not given), the outcome was inactive.

As for `CCCCCCCCCCCCCOS(=O)(=O)O`, the compound was called inactive.

Consider `O=C1CCCCCCCCCCCCCCO1`, for which the outcome was inactive.

Turning to `C=CC[N+](C)(C)CC=C`, the compound was called inactive.

Take `O=C(Cl)c1cccc(C(=O)Cl)c1`: the compound was classed as inactive.

For the compound `CC(CCO)CCc1ccccc1` (stereo not given), the result was inactive.

Regarding `Cc1ccc(Nc2ccc(O)c3c2C(=O)c2ccccc2C3=O)cc1`, the result was inactive.

Take `C=C(C)[C@@H]1CCC2=CC(=O)C[C@@H](C)[C@]2(C)C1`: the call was inactive.

Consider `O=P(c1ccccc1)(c1ccccc1)c1ccccc1`, for which the compound was classed as inactive.

Turning to `C=C(C)[C@@H]1CC[C@@H](C)C[C@@H]1O`, the outcome was inactive.

With `CC(C)C1CCC(O)CC1` (stereo not given), the compound was called inactive.

With `Nc1cc(Cl)c(O)c(Cl)c1`, the AC50 is 144 µM (active).

As to `COc1ccc(Cl)cc1C`, the compound was called inactive.

For the compound `O=C1OC2(c3cc(Br)c(O)c(Br)c3Oc3c2cc(Br)c(O)c3Br)c2c(Cl)c(Cl)c(Cl)c(Cl)c21`, the call was inactive.

`CCCCCCCCCCC(CO)CCCCCCCC` (stereo not given): the outcome was inactive.

`C=CC(=O)OCCOCCOCC`: the result was inactive.

As for `CC(=O)Nc1ccccc1O`, the compound was called inactive.

Regarding `COCCOCCOCCOCCOCCO`, the result was inactive.

Turning to `CCCCCCCCCCCCSC`, the compound was called inactive.

With `OC[C@H]1O[C@H](O[C@]2(CCl)O[C@H](CCl)[C@@H](O)[C@@H]2O)[C@H](O)[C@@H](O)[C@H]1Cl`, the compound was classed as inactive.

Regarding `CCCCCCCCCOC(C)=O`, the outcome was inactive.

As to `O=C[C@H](O)[C@H](O)[C@H](O)CO`, the compound was classed as inactive.

Consider `O=C(O)CN(CCN(CC(=O)O)CC(=O)O)CCN(CC(=O)O)CC(=O)O`, for which the compound was called inactive.

Take `CCCCCCCCCCCCCCCC(=O)OC[C@H](O)[C@H]1OC(=O)C(O)=C1O`: the result was inactive.

For the origin of these results see PubChem BioAssay (EPA / NIEHS).
